{
  "source": "PubChem BioAssay (NCI)",
  "note": "The panel holds about 83,000 compounds, 20% with a hit somewhere; the sample as a whole holds those more often.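 Treatment: one concentration, 48 hours, 96-well format. Scoring: percent growth, with anything below 10 considered active.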 Calls of active or inactive are those of the source.",
  "data": [
    {"system": "MDA-MB-468 breast", "test": "NCI-60 one-dose screen, 48 h (100 = growth as untreated, 0 = no growth, -100 = all killed)", "details": "10 µM unless noted", "values": [
      {"smiles": "O=C1NC(=O)/C(=C\\c2ccco2)S1", "growth": "108% (inactive)"},
      {"smiles": "O=[N+]([O-])C1CC2C=CC1C2", "note": "(stereo not drawn)", "growth": "99.5% (inactive)"},
      {"smiles": "C=CCNC(=S)NNc1ccc([N+](=O)[O-])cn1", "growth": "98.7% (inactive)"},
      {"smiles": "COc1cccc(OC)c1C(=O)N[C@@H]1C(=O)N2[C@@H]1SC(C)(C)[C@@H]2C(=O)O", "growth": "114% (inactive)"},
      {"smiles": "CC[C@H](Nc1nc(C)nc(N)c1C#N)c1nc2cccc(NCc3ccc(C(=O)NO)cc3)c2c(=O)n1-c1ccccc1", "growth": "-37.1% (active)"},
      {"smiles": "COc1cc(-c2cc3cc(O)ccc3oc2=O)cc(OC)c1OC", "growth": "106% (inactive)"},
      {"smiles": "CCC(C)C1NC(=O)C(CCCCN)NC(=O)C(CCCCN)NC(=O)C(CC(C)C)NC(=O)C(CCCCN)NC(=O)C(C(C)CC)NC(=O)C(C(C)C)NC(=O)C(C(C)CC)NC(=O)C(CCCCN)NC(=O)C(CCCCN)NC(=O)C(C)NC(=O)C(CCCCN)NC(=O)C(CC(C)C)NC1=O", "note": "(stereo not drawn)", "growth": "1.45% (active)"},
      {"smiles": "CCNCc1ccc(O)c2ncccc12", "growth": "54.6% (inactive)"},
      {"smiles": "O=C(c1ccc(Nc2nccc(NCCCCNc3ccnc4cc(Cl)ccc34)n2)cc1)N1CCCCC1", "growth": "-25.3% (active)"},
      {"smiles": "Cc1occc1-c1nc2s/c(=C\\c3cn(-c4ccccc4)nc3-c3ccccc3)c(=O)n2n1", "growth": "89.8% (inactive)"},
      {"smiles": "Nc1ncccc1O", "growth": "74% (inactive)"},
      {"smiles": "CC(C)OC(=O)[C@H](C)N[P@@](=O)(OC[C@@]1(C)O[C@@H](n2cc(F)c(N)nc2=O)C[C@@H]1O[P@](=O)(N[C@@H](C)C(=O)OC(C)C)Oc1ccccc1)Oc1ccccc1", "growth": "97.9% (inactive)"},
      {"smiles": "CC[C@@H]1NC(=O)[C@H]([C@H](O)[C@H](C)C/C=C/c2ccc(CN3C(=O)CCCC3=O)cc2)N(C)C(=O)[C@H](C(C)C)N(C)C(=O)[C@H](CC(C)C)N(C)C(=O)[C@H](CC(C)C)N(C)C(=O)[C@@H](C)NC(=O)[C@H](C)NC(=O)[C@H](CC(C)C)N(C)C(=O)[C@H](C(C)C)NC(=O)[C@H](CC(C)C)N(C)C(=O)CN(C)C1=O", "growth": "13.4% (inactive)"},
      {"smiles": "COc1cc(CN(c2ccc(C)cc2)C2OC(=O)c3ccccc32)cc(OC)c1OC", "note": "(stereo not drawn)", "growth": "25% (inactive)"},
      {"smiles": "COC(=O)[C@]1(C)CCC[C@]2(C)[C@H]3C[C@@H]4[C@H]5[C@@H]6CC/C(=N\\OCC/C(N)=N/O)[C@H]5[C@@]3(CC[C@H]21)CC4(C(C)C)O6", "growth": "64.1% (inactive)"},
      {"smiles": "O=C1C2=C(CCN(Cc3ccccc3)C2)N2CCN=C2N1Cc1ccc(F)cc1F", "growth": "5.49% (active)"},
      {"smiles": "O=C(NCCO)C(F)(F)F", "growth": "116% (inactive)"},
      {"smiles": "C#CCn1c2c(c3ccccc31)C[C@]1(C)[C@H]3CC[C@@H]4[C@@H]5C(=CCC[C@H]5C(=C)C)CC[C@@]4(C)[C@]3(C)CC[C@H]1C2(C)C", "growth": "117% (inactive)"},
      {"smiles": "CCC#CC[C@H](O)C/C=C1/C(=O)C=C[C@@H]1C/C=C\\CCCC(=O)OC", "growth": "12.4% (inactive)"},
      {"smiles": "COc1cc(Nc2c(C#N)cnc3cc(OCCCN4CCN(C)CC4)c(OC)cc23)c(Cl)cc1Cl", "growth": "56.2% (inactive)"},
      {"smiles": "COc1cc(C2C=C(c3ccc(Cl)c(Cl)c3)N=C3SC(C)=CN32)cc(OC)c1OC", "note": "(stereo not drawn)", "growth": "62.5% (inactive)"},
      {"smiles": "CCOC(=O)C1CC(=O)c2cc(OC)c(OC)cc2C1", "note": "(stereo not drawn)", "growth": "84.9% (inactive)"},
      {"smiles": "COc1ccc(-c2n/c(=C\\c3c(O)[nH]c4ccc(OC)cc34)cc3c2=Nc2ccccc2-3)cc1", "growth": "-46.8% (active)"}
    ]}
  ]
}
